The record followed here is PubChem BioAssay (NCATS).

Inconclusive results are not listed. Active and inactive are the calls of the source. Calls come from the whole dose curve; as a rule, active = well fitted curve in the direction sought with a large enough effect; inconclusive = small, poorly fitted or top-dose-only effect, or another doubt; inactive = no such curve, though single readings can be large; an effect the other way counts as inactive or inconclusive.

Assay [1] in a line: qHTS of pediatric cancer cell lines to identify multiple opportunities for drug repurposing: Primary screen for U-2 OS cells (AID 1347096). Note: nearly all actives have a fitted effect of over 50% in size. Note: potency is the fitted concentration of half-maximal effect. The method, boiled down:
(§1)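 Cells (500-1,000/well) rested 5 h, then received compounds for 48 h; metabolically active cells were measured by CellTiter-Glo luminescence. Final concentrations spanned up to 46 µM (MIPE, 11-point) or 0.59 nM-46 µM (NPC, 8-point) in primary screens, 11-point in follow-ups.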
For orientation: Quantitative high-throughput screening tests each substance at several concentrations.

The nature of assay [2]: qHTS of pediatric cancer cell lines to identify multiple opportunities for drug repurposing: Primary screen for Saos-2 cells (AID 1347097). Note: nearly all actives have a fitted effect of over 40% in size. Note: potency is the fitted concentration of half-maximal effect. Summed up: (§2)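 Following a 5-hour attachment period, cells at 500-1,000/well received compounds and were cultured for 48 hours. CellTiter-Glo was added and luminescence read to estimate viable, metabolically active cells.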
Assay [3] is described as follows: qHTS of pediatric cancer cell lines to identify multiple opportunities for drug repurposing: Primary screen for NB1643 cells (AID 1347099). Note: nearly all actives have a fitted effect of over 50% in size. Note: potency is the fitted concentration of half-maximal effect. Summed up:
as §2

A short description of assay [4]: qHTS of pediatric cancer cell lines to identify multiple opportunities for drug repurposing: Primary screen for LAN-5 cells (AID 1347100). Note: potency is the fitted concentration of half-maximal effect. Summed up:
as §1

Assay [5] in a line: qHTS of pediatric cancer cell lines to identify multiple opportunities for drug repurposing: Primary screen for BT-12 cells (AID 1347101). Note: nearly all actives have a fitted effect of over 25% in size. The method, boiled down:
as §1

Assay [6] can be described thus: qHTS of pediatric cancer cell lines to identify multiple opportunities for drug repurposing: Primary screen for RD cells (AID 1347104). Note: nearly all actives have a fitted effect of over 55% in size. Note: potency is the fitted concentration of half-maximal effect. Summed up: as §2
Assay [7] is described as follows: qHTS of pediatric cancer cell lines to identify multiple opportunities for drug repurposing: Primary screen for MG 63 (6-TG R) cells (AID 1347105). Note: nearly all actives have a fitted effect of over 50% in size. Note: potency is the fitted concentration of half-maximal effect. The method, boiled down:
as §2

A short description of assay [8]: qHTS of pediatric cancer cell lines to identify multiple opportunities for drug repurposing: Primary screen for Rh18 cells (AID 1347102). Note: nearly all actives have a fitted effect of over 65% in size. Note: potency is the fitted concentration of half-maximal effect. Summed up: as §1
The nature of assay [9]: qHTS of pediatric cancer cell lines to identify multiple opportunities for drug repurposing: Primary screen for OHS-50 cells (AID 1347103). Note: nearly all actives have a fitted effect of over 40% in size. Note: potency is the fitted concentration of half-maximal effect. The method, boiled down:
as §1

Assay [10] in a line: qHTS of pediatric cancer cell lines to identify multiple opportunities for drug repurposing: Primary screen for SK-N-SH cells (AID 1347098). Note: nearly all actives have a fitted effect of over 65% in size. Note: potency is the fitted concentration of half-maximal effect. Summed up:
as §1

As for `COC(=O)C(c1ccccc1Cl)N1CCc2sccc2C1` (stereo not given), the Potency result in assay [1], in assay [2], in assay [3], in assay [4], in assay [5] and in [6] was “inactive” each time. Besides, the Potency result in [7] was “inactive”.

For `N[C@H](C(=O)O)[C@@H](O)c1ccc(O)c(O)c1`, the Potency entry in assay [1], in [2], in assay [3], in assay [5], in assay [8] and in assay [9] was “inactive” in each case. For the same compound, the Potency result in assay [6] and in assay [7] was “inactive” each time.

In the case of `O=[N+]([O-])c1ccc(/C=N\O)o1`, the Potency result in assay [1], in assay [2], in assay [10], in [9], in [6] and in [7] was “inactive” each time.

As for `CCOCCn1c(N2CCCN(C)CC2)nc2ccccc21`, the Potency entry in assay [1], in assay [2], in [3], in assay [5], in [8] and in [9] was “inactive” each time. The Potency result in [6] and in [7] was “inactive” in each case.

`CCCCCCCCOc1ccc(C(=O)c2ccccc2)c(O)c1`: the Potency result in [1], in assay [2], in assay [3], in assay [4], in assay [5] and in [8] was “inactive” each time. Moreover, the Potency result in assay [9], in assay [6] and in [7] was “inactive” throughout.

In the case of `COc1cc(N)c(Cl)cc1C(=O)NC1CCN(Cc2ccccc2)CC1`, the Potency result in [1], in assay [2], in assay [3], in [4], in assay [5] and in assay [8] was “inactive” throughout. For the same compound, the Potency result in assay [6] and in assay [7] was “inactive” each time.

`CC(=O)NO`: the Potency entry in [1], in [2], in assay [3], in assay [4], in [5] and in assay [8] was “inactive” throughout. For the same compound, the Potency result in [9], in [6] and in [7] was “inactive” in each case.

Turning to `COc1ccc(CN(CCN(C)C)c2ncccn2)cc1`, the Potency entry in assay [1], in assay [2], in assay [10], in assay [3], in assay [5] and in assay [9] was “inactive” in each case. In addition, the Potency entry in [6] and in [7] was “inactive” each time.

`O=C(O)C(Cc1cc(I)c(O)c(I)c1)c1ccccc1` (stereo not given): the Potency result in assay [1], in [2], in [3], in assay [4], in assay [5] and in [8] was “inactive” throughout. Also, the Potency result in assay [9], in assay [6] and in [7] was “inactive” in each case.

Take `CN(C)C(=O)Nc1ccc(Cl)c(Cl)c1`: the Potency entry in [1], in [2], in [3], in assay [4], in assay [5] and in assay [8] was “inactive” in each case. Besides, the Potency result in assay [9], in [6] and in assay [7] was “inactive” in each case.

For the compound `OC(C#CCN1CCCC1)(c1ccccc1)c1ccccc1`, the Potency result in [1], in assay [2], in assay [10], in assay [3], in [5] and in [6] was “inactive” throughout. Moreover, in assay [7], the Potency entry was “inactive”.

On to `OCc1ccccn1`, for which the Potency entry in [1], in [2], in [3], in assay [4], in assay [5] and in assay [8] was “inactive” throughout. Besides, the Potency result in [9], in assay [6] and in [7] was “inactive” throughout.

Turning to `CCN(CC)CCNC(=O)c1cc(Br)c(N)cc1OC`, the Potency entry in [1], in assay [2], in [10], in [3], in [5] and in assay [9] was “inactive” in each case. Moreover, the Potency result in assay [6] and in assay [7] was “inactive” throughout.

As to `CC(=C(CCOC(=O)C(C)C)SSC(CCOC(=O)C(C)C)=C(C)N(C=O)Cc1cnc(C)nc1N)N(C=O)Cc1cnc(C)nc1N`, the Potency entry in assay [1], in assay [2], in assay [3], in [4], in assay [5] and in assay [8] was “inactive” in each case. The Potency entry in assay [9], in assay [6] and in assay [7] was “inactive” in each case.

As to `CO[C@]12C[C@@H](COC(=O)c3cncc(Br)c3)CN(C)[C@@H]1Cc1cn(C)c3cccc2c13`, the Potency entry in [1], in assay [2], in assay [3], in assay [4], in assay [5] and in assay [8] was “inactive” in each case. The Potency entry in assay [9], in [6] and in assay [7] was “inactive” each time.

Take `O=C(NCCc1c[nH]c2ccccc12)c1cccnc1`: the Potency entry in [1], in assay [2], in [3], in [4], in [5] and in [8] was “inactive” in each case. Also, the Potency result in assay [9], in assay [6] and in assay [7] was “inactive” each time.

For the compound `Cc1cc(NS(=O)(=O)c2ccc(N)cc2)nc(C)n1`, the Potency entry in [1], in assay [2], in assay [3], in [4], in assay [5] and in assay [8] was “inactive” throughout. Besides, the Potency result in assay [9], in [6] and in assay [7] was “inactive” in each case.

In the case of `CN(C)CCC[C@@]1(c2ccc(F)cc2)OCc2cc(C#N)ccc21`, the Potency entry in [1], in assay [2], in assay [3], in assay [4], in [5] and in [8] was “inactive” each time. Moreover, the Potency result in [9] and in assay [7] was “inactive” throughout.

With `Cc1c(-c2ccccc2)oc2c(C(=O)OCCN3CCCCC3)cccc2c1=O`, the Potency entry in assay [1], in [2], in assay [3], in assay [4], in assay [5] and in assay [8] was “inactive” throughout. Further, the Potency entry in assay [9] and in assay [6] was “inactive” each time.

For `CC(C)Cc1ccc(CC(=O)O)cc1`, the Potency entry in assay [1], in [2], in assay [3], in assay [4], in assay [5] and in assay [8] was “inactive” throughout. Further, the Potency entry in [9], in [6] and in [7] was “inactive” in each case.

Consider `CCN(CC)CCOc1ccc2c(c1)C(=O)c1cc(OCCN(CC)CC)ccc1-2`, for which the Potency entry in assay [1], in assay [2] and in assay [7] was “inactive” throughout. Moreover, the Potency in assay [10] was 34.4 µM (active); in [4], 23.7 µM (active); in assay [6], 21.1 µM (active).

Consider `Clc1cccc(C(c2ccc3nc[nH]c3c2)n2ccnc2)c1` (stereo not given), for which the Potency result in assay [1], in assay [2], in assay [3], in assay [4], in assay [5] and in [8] was “inactive” in each case. Moreover, the Potency result in assay [9] and in assay [6] was “inactive” in each case.

For `OCCOCCN1CCN(C2=Nc3ccccc3Sc3ccccc32)CC1`, the Potency entry in assay [1], in [2], in assay [3], in assay [4], in [5] and in assay [8] was “inactive” in each case. In addition, the Potency result in [6] and in [7] was “inactive” throughout.

In the case of `O=C1[C@H](CC[C@H](O)c2ccc(F)cc2)[C@@H](c2ccc(O)cc2)N1c1ccc(F)cc1`, the Potency entry in assay [1], in [2], in assay [3], in assay [4], in assay [8] and in [6] was “inactive” throughout. Further, in [7], the Potency result was “inactive”.

Take `CC(C)n1c(/C=C/[C@@H](O)C[C@@H](O)CC(=O)O)c(-c2ccc(F)cc2)c2ccccc21`: the Potency is 6.68 µM (active) in [1]; 1.5 µM (active) in assay [2]; 10.6 µM (active) in [3]; 7.5 µM (active) in assay [8]; 6.92 µM (active) in [9]; 0.841 µM (active) in assay [7]. In addition, the Potency entry in [4] is “inactive”.

As to `CCOc1ccccc1C(N)=O`, the Potency entry in [1], in assay [2], in [4], in assay [5], in [9] and in assay [7] was “inactive” in each case. In [10], the Potency was 30.7 µM (active).

As to `C=C1c2cccc(O)c2C(O)=C2C(=O)[C@]3(O)C(O)=C(C(N)=O)C(=O)[C@@H](N(C)C)[C@@H]3[C@@H](O)[C@H]12`, the Potency entry in assay [1], in [2], in assay [3], in [4], in assay [8] and in [9] was “inactive” each time. In addition, the Potency entry in assay [6] and in [7] was “inactive” throughout.

Regarding `CCCCCCCCCCCCCCCC(=O)O`, the Potency result in [1], in assay [2], in [3], in assay [4], in assay [5] and in assay [9] was “inactive” each time. The Potency entry in assay [6] and in assay [7] was “inactive” throughout.
